# Assay results from PubChem BioAssay (NCI).
# Compounds without any hit were thinned out: in the full panel of roughly 79,000, 15% have a hit. A number with no mark means an inactive call. Activity calls are given as the source filed them. Cut-off read from the data, not from the text of the source: active = growth inhibition above about 70%; inactive = the rest.
# Assays:
# [1] = NCI Yeast Anticancer Drug Screen. Data for the rad52 strain (AID 147);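 note: 0% = growth of vehicle-treated control cultures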; details: S. cerevisiae rad52 mutant growth inhibition, stronger effect = higher value
# In short: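 Yeast strain carrying a DNA damage repair alteration was exposed to test compounds. Growth inhibition was measured relative to vehicle-treated controls.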
# [2] = NCI Yeast Anticancer Drug Screen. Data for the wt1 strain (AID 149);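 note: 0% = growth of vehicle-treated wt1 cultures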; details: S. cerevisiae wt1 strain (SPY 50644) growth inhibition, stronger effect = higher value
# In short: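 Each compound is tested on wt1 yeast and the loss of growth versus vehicle gives the inhibition value.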
# [3] = NCI Yeast Anticancer Drug Screen. Data for the mgt1 strain (AID 153); details: S. cerevisiae mgt1 mutant growth inhibition, stronger effect = higher value
# In short: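 Yeast mgt1 strain (DNA repair/cell-cycle alteration panel) exposed to compounds; growth inhibition measured relative to vehicle-treated controls.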
# [4] = NCI Yeast Anticancer Drug Screen. Data for the rad50 strain (AID 155);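 note: 0% = growth of vehicle-only cultures of the same strain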; details: S. cerevisiae rad50 strain growth inhibition, stronger effect = higher value
# In short: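 Vehicle-treated cultures provide the reference for the growth inhibition reported for compound-exposed, repair-deficient yeast.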
# [5] = NCI Yeast Anticancer Drug Screen. Data for the mec2-1 strain (AID 157); details: S. cerevisiae mec2-1 strain, stronger effect = higher value
# In short: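 mec2-1 yeast strain, carrying an alteration in DNA damage repair or cell cycle control, was exposed to compounds; growth inhibition was measured relative to vehicle-treated controls.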
# [6] = NCI Yeast Anticancer Drug Screen. Data for the rad14 strain (AID 159);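 note: 0% = growth of vehicle-treated control cultures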; details: S. cerevisiae rad14 strain growth inhibition, stronger effect = higher value
# In short: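 Inhibition of growth is reported for a repair-deficient yeast mutant following compound treatment, calculated relative to cultures that received vehicle.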
# [7] = NCI Yeast Anticancer Drug Screen. Data for the sgs1 mgt1 strain (AID 161);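 note: 0% = growth of cultures given vehicle only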; details: S. cerevisiae sgs1 mgt1 strain, stronger effect = higher value
# In short: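 This yeast growth screen uses a strain with defined DNA-repair lesions; compound-treated growth is compared with vehicle-treated growth.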
# [8] = NCI Yeast Anticancer Drug Screen. Data for the CLN2oe strain (AID 163);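 note: 0% = growth of vehicle-only control cultures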; details: S. cerevisiae CLN2oe strain, stronger effect = higher value
# In short: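 Yeast cells carrying a defined cell-cycle control alteration were exposed to test compounds. Growth inhibition was scored against vehicle-treated control cultures.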
# [9] = NCI Yeast Anticancer Drug Screen. Data for the cln2 rad14 strain (AID 165);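 note: 0% = growth equal to vehicle treated cultures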; details: S. cerevisiae cln2 rad14 strain, stronger effect = higher value
# In short: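 Yeast carrying cln2 and rad14 alterations (cell cycle control and DNA damage repair) were exposed to compounds. Growth inhibition was measured against vehicle-treated controls.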
# [10] = NCI Yeast Anticancer Drug Screen. Data for the bub3 strain (AID 167); details: S. cerevisiae bub3 mutant strain, stronger effect = higher value
# In short: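 Mutant yeast screening strain plus compound; vehicle-treated cultures serve as the 0% inhibition reference.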
# [11] = NCI Yeast Anticancer Drug Screen. Data for the wt2 strain (AID 169); details: S. cerevisiae wt2 strain growth inhibition, stronger effect = higher value
# In short: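 Yeast cells were exposed to test compounds, and growth inhibition was measured relative to vehicle-treated controls.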
# [12] = NCI Yeast Anticancer Drug Screen. Data for the mlh1 strain (AID 171);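 note: 0% = growth of vehicle-treated control cultures of the same strain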; details: S. cerevisiae mlh1 strain growth inhibition, stronger effect = higher value
# In short: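 Yeast carrying a defined genetic alteration in DNA damage repair or cell cycle control were exposed to test compounds. Growth inhibition was measured relative to vehicle-treated controls.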
# [13] = NCI Yeast Anticancer Drug Screen. Data for the sgs1 strain (AID 173);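 note: 0% = growth of vehicle-only control cultures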; details: S. cerevisiae sgs1 mutant, stronger effect = higher value
# In short: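 Yeast mutant strains carrying defined defects in DNA damage repair or cell cycle control were exposed to test compounds. Growth inhibition was scored against vehicle-treated controls.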
# [14] = NCI Yeast Anticancer Drug Screen. Data for the mlh1 rad18 strain (AID 175); details: S. cerevisiae mlh1 rad18 strain growth inhibition, stronger effect = higher value
# In short: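 Growth inhibition of the yeast strain was measured after compound exposure and expressed relative to vehicle-treated controls. The strain carries defined defects in DNA damage repair.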
# [15] = NCI Yeast Anticancer Drug Screen. Data for the rad18 strain (AID 177); details: S. cerevisiae rad18 mutant growth inhibition, stronger effect = higher value
# In short: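 Yeast carrying a defined DNA damage repair alteration were exposed to compounds. Growth inhibition was expressed relative to vehicle-treated controls.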
# [16] = at 5.0 µM (retest, dose inferred, filed as 0.5)
# [17] = at 50.0 µM (retest, dose inferred, filed as 5.0)
smiles,measurement,setting,value
CC(C)(Br)C(=O)/C=C/c1ccc(Cl)c(Cl)c1,growth inhibition,[1]; at 1.2 µM,2%
same,growth inhibition,[1]; at 3.7 µM,3%
same,growth inhibition,[1]; at 11.0 µM,-1%
same,growth inhibition,[1]; at 33.0 µM,2%
same,growth inhibition,[1]; at 100.0 µM,-4%
same,growth inhibition,[2]; at 1.2 µM,-2%
same,growth inhibition,[2]; at 3.7 µM,-1%
same,growth inhibition,[2]; at 11.0 µM,-3%
same,growth inhibition,[2]; at 33.0 µM,0%
same,growth inhibition,[2]; at 100.0 µM,1%
same,growth inhibition,[3]; at 1.2 µM,-4%
same,growth inhibition,[3]; at 3.7 µM,0%
same,growth inhibition,[3]; at 11.0 µM,-1%
same,growth inhibition,[3]; at 33.0 µM,0%
same,growth inhibition,[3]; at 100.0 µM,0%
same,growth inhibition,[4]; at 1.2 µM,4%
same,growth inhibition,[4]; at 3.7 µM,3%
same,growth inhibition,[4]; [16],17%
same,growth inhibition,[4]; at 11.0 µM,1%
same,growth inhibition,[4]; at 33.0 µM,4%
same,growth inhibition,[4]; [17],64%
same,growth inhibition,[4]; at 50.0 µM,87.4% (active)
same,growth inhibition,[4]; at 100.0 µM,4%
same,growth inhibition,[5]; at 1.2 µM,-1%
same,growth inhibition,[5]; at 3.7 µM,1%
same,growth inhibition,[5]; [16],16%
same,growth inhibition,[5]; at 11.0 µM,-1%
same,growth inhibition,[5]; at 33.0 µM,1%
same,growth inhibition,[5]; [17],49%
same,growth inhibition,[5]; at 50.0 µM,48.2%
same,growth inhibition,[5]; at 100.0 µM,-1%
same,growth inhibition,[6]; at 1.2 µM,4%
same,growth inhibition,[6]; at 3.7 µM,2%
same,growth inhibition,[6]; at 11.0 µM,1%
same,growth inhibition,[6]; at 33.0 µM,2%
same,growth inhibition,[6]; at 100.0 µM,3%
same,growth inhibition,[7]; [16],33%
same,growth inhibition,[7]; [17],77% (active)
same,growth inhibition,[7]; at 50.0 µM,85.8% (active)
same,growth inhibition,[8]; at 1.2 µM,-3%
same,growth inhibition,[8]; at 3.7 µM,-1%
same,growth inhibition,[8]; at 11.0 µM,-5%
same,growth inhibition,[8]; at 33.0 µM,0%
same,growth inhibition,[8]; at 100.0 µM,0%
same,growth inhibition,[9]; [16],7%
same,growth inhibition,[9]; [17],28%
same,growth inhibition,[9]; at 50.0 µM,52%
same,growth inhibition,[10]; at 1.2 µM,-2%
same,growth inhibition,[10]; at 3.7 µM,-3%
same,growth inhibition,[10]; [16],7%
same,growth inhibition,[10]; at 11.0 µM,-2%
same,growth inhibition,[10]; at 33.0 µM,-1%
same,growth inhibition,[10]; [17],56%
same,growth inhibition,[10]; at 50.0 µM,78.9% (active)
same,growth inhibition,[10]; at 100.0 µM,-2%
same,growth inhibition,[11]; at 1.2 µM,-5%
same,growth inhibition,[11]; at 3.7 µM,-10%
same,growth inhibition,[11]; at 11.0 µM,-12%
same,growth inhibition,[11]; at 33.0 µM,-10%
same,growth inhibition,[11]; at 100.0 µM,-8%
same,growth inhibition,[12]; at 1.2 µM,-2%
same,growth inhibition,[12]; at 3.7 µM,-1%
same,growth inhibition,[12]; at 11.0 µM,-2%
same,growth inhibition,[12]; at 33.0 µM,1%
same,growth inhibition,[12]; at 100.0 µM,3%
same,growth inhibition,[13]; at 1.2 µM,-1%
same,growth inhibition,[13]; at 3.7 µM,-3%
same,growth inhibition,[13]; at 11.0 µM,12%
same,growth inhibition,[13]; at 33.0 µM,7%
same,growth inhibition,[13]; at 100.0 µM,17%
same,growth inhibition,[14]; [16],27%
same,growth inhibition,[14]; [17],78% (active)
same,growth inhibition,[14]; at 50.0 µM,82.8% (active)
same,growth inhibition,[15]; at 1.2 µM,3%
same,growth inhibition,[15]; at 3.7 µM,6%
same,growth inhibition,[15]; at 11.0 µM,3%
same,growth inhibition,[15]; at 33.0 µM,7%
same,growth inhibition,[15]; at 100.0 µM,50%
COc1ccc(/C(C)=N/OC(=O)c2c(-c3ccccc3Cl)noc2C)cc1CN1CCOCC1,growth inhibition,[1]; at 1.2 µM,21%
same,growth inhibition,[1]; at 3.7 µM,23%
same,growth inhibition,[1]; at 11.0 µM,19%
same,growth inhibition,[1]; at 33.0 µM,34%
same,growth inhibition,[1]; at 100.0 µM,75% (active)
same,growth inhibition,[2]; at 1.2 µM,-7%
same,growth inhibition,[2]; at 3.7 µM,-10%
same,growth inhibition,[2]; at 11.0 µM,-14%
same,growth inhibition,[2]; at 33.0 µM,-7%
same,growth inhibition,[2]; at 100.0 µM,39%
same,growth inhibition,[3]; at 1.2 µM,-3%
same,growth inhibition,[3]; at 3.7 µM,-5%
same,growth inhibition,[3]; at 11.0 µM,0%
same,growth inhibition,[3]; at 33.0 µM,36%
same,growth inhibition,[3]; at 100.0 µM,87% (active)
same,growth inhibition,[4]; at 1.2 µM,-39%
same,growth inhibition,[4]; at 3.7 µM,-28%
same,growth inhibition,[4]; [16],63%
same,growth inhibition,[4]; at 11.0 µM,-20%
same,growth inhibition,[4]; at 33.0 µM,21%
same,growth inhibition,[4]; [17],88% (active)
same,growth inhibition,[4]; at 50.0 µM,64.7%
same,growth inhibition,[4]; at 100.0 µM,70% (active)
same,growth inhibition,[5]; at 1.2 µM,-25%
same,growth inhibition,[5]; at 3.7 µM,2%
same,growth inhibition,[5]; [16],68%
same,growth inhibition,[5]; at 11.0 µM,-12%
same,growth inhibition,[5]; at 33.0 µM,7%
same,growth inhibition,[5]; [17],98% (active)
same,growth inhibition,[5]; at 50.0 µM,14.3%
same,growth inhibition,[5]; at 100.0 µM,50%
same,growth inhibition,[6]; at 1.2 µM,-8%
same,growth inhibition,[6]; at 3.7 µM,-17%
same,growth inhibition,[6]; at 11.0 µM,-20%
same,growth inhibition,[6]; at 33.0 µM,45%
same,growth inhibition,[6]; at 100.0 µM,91% (active)
same,growth inhibition,[7]; [16],-16%
same,growth inhibition,[7]; [17],98% (active)
same,growth inhibition,[7]; at 50.0 µM,74.4% (active)
same,growth inhibition,[8]; at 1.2 µM,-12%
same,growth inhibition,[8]; at 3.7 µM,-7%
same,growth inhibition,[8]; at 11.0 µM,8%
same,growth inhibition,[8]; at 33.0 µM,17%
same,growth inhibition,[8]; at 100.0 µM,60%
same,growth inhibition,[9]; [16],46%
same,growth inhibition,[9]; [17],97% (active)
same,growth inhibition,[9]; at 50.0 µM,45.8%
same,growth inhibition,[10]; at 1.2 µM,-6%
same,growth inhibition,[10]; at 3.7 µM,-7%
same,growth inhibition,[10]; [16],17%
same,growth inhibition,[10]; at 11.0 µM,-18%
same,growth inhibition,[10]; at 33.0 µM,5%
same,growth inhibition,[10]; [17],97% (active)
same,growth inhibition,[10]; at 50.0 µM,58.8%
same,growth inhibition,[10]; at 100.0 µM,50%
same,growth inhibition,[11]; at 1.2 µM,-18%
same,growth inhibition,[11]; at 3.7 µM,-27%
same,growth inhibition,[11]; at 11.0 µM,-21%
same,growth inhibition,[11]; at 33.0 µM,-7%
same,growth inhibition,[11]; at 100.0 µM,65%
same,growth inhibition,[12]; at 1.2 µM,-22%
same,growth inhibition,[12]; at 3.7 µM,-16%
same,growth inhibition,[12]; at 11.0 µM,-27%
same,growth inhibition,[12]; at 33.0 µM,14%
same,growth inhibition,[12]; at 100.0 µM,85% (active)
same,growth inhibition,[13]; at 1.2 µM,-30%
same,growth inhibition,[13]; at 3.7 µM,-29%
same,growth inhibition,[13]; at 11.0 µM,-19%
same,growth inhibition,[13]; at 33.0 µM,30%
same,growth inhibition,[13]; at 100.0 µM,78% (active)
same,growth inhibition,[14]; [16],53%
same,growth inhibition,[14]; [17],85% (active)
same,growth inhibition,[14]; at 50.0 µM,57.4%
O=[N+]([O-])c1cc(CCl)ccc1CCl,growth inhibition,[1]; at 1.2 µM,6%
same,growth inhibition,[1]; at 3.7 µM,11%
same,growth inhibition,[1]; at 11.0 µM,69%
same,growth inhibition,[1]; at 33.0 µM,95% (active)
same,growth inhibition,[1]; at 100.0 µM,97% (active)
same,growth inhibition,[2]; at 1.2 µM,2%
same,growth inhibition,[2]; at 3.7 µM,8%
same,growth inhibition,[2]; at 11.0 µM,30%
same,growth inhibition,[2]; at 33.0 µM,93% (active)
same,growth inhibition,[2]; at 100.0 µM,97% (active)
same,growth inhibition,[3]; at 1.2 µM,4%
same,growth inhibition,[3]; at 3.7 µM,2%
same,growth inhibition,[3]; at 11.0 µM,25%
same,growth inhibition,[3]; at 33.0 µM,90% (active)
same,growth inhibition,[3]; at 100.0 µM,97% (active)
same,growth inhibition,[4]; at 1.2 µM,7%
same,growth inhibition,[4]; at 3.7 µM,20%
same,growth inhibition,[4]; [16],-3%
same,growth inhibition,[4]; at 11.0 µM,84% (active)
same,growth inhibition,[4]; at 33.0 µM,97% (active)
same,growth inhibition,[4]; [17],98% (active)
same,growth inhibition,[4]; at 50.0 µM,99.1% (active)
same,growth inhibition,[4]; at 100.0 µM,97% (active)
same,growth inhibition,[5]; at 1.2 µM,3%
same,growth inhibition,[5]; at 3.7 µM,6%
same,growth inhibition,[5]; [16],-7%
same,growth inhibition,[5]; at 11.0 µM,37%
same,growth inhibition,[5]; at 33.0 µM,93% (active)
same,growth inhibition,[5]; [17],97% (active)
same,growth inhibition,[5]; at 50.0 µM,98.9% (active)
